Test results as given in PubChem BioAssay (EPA / NIEHS).
Several values for one entry are separate records, joined by “and”; a condition that tells them apart may be missing. Equal entries are not always repeated. Inconclusive results are not listed. Some compounds were tested as several samples or in several runs, with calls that do not always agree. Activity calls are given as the source filed them. The calls were made as follows, unless noted: active = hit-call score of the fitted dose curve at least 0.9, where 1 is the maximum; inactive = score below 0.9.

Experiments:
[1] = CCTE_Shafer_MEA_dev_per_burst_spike_percent: CCTE's Neural Network Formation Assay for Percent of Spikes in a Burst, Shafer Lab (AID 2284032);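 as to AC50: fitted as a decrease in burst spike percentage below DMSO baseline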
How it was run: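 Value is trapezoidal AUC over recordings on days 5, 7, 9 and 12 of the well-mean fraction of spikes falling in single-electrode bursts; rat cortical cultures exposed continuously from plating, treatment renewed DIV 5 and 9, fitted downward against DMSO.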

[2] = CCTE_Deisenroth_AIME_384WELL_CTox_Active: Cytotoxicity Assessment (CTOX) in CCTE's 384-well Estrogen Receptor Transactivation Assay with AIME metabolic competence (metabolism positive), Deisenroth Lab (AID 2284037; active = hit-call score of the fitted dose curve at least 0.9, where 1 is the maximum;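 also: chemicals first conditioned 2 h by alginate-bound induced rat liver S9 before cells; activity means signal loss indicating cell death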)
How it was run: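 Chemicals pre-incubated 2 hours with alginate-immobilised phenobarbital/beta-naphthoflavone-induced male Sprague Dawley rat liver S9, then conditioned medium applied 24 hour to VM7Luc4E2 cells. Viability by fluorogenic protease substrate; 10-point series 0.002 - 200 uM.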

[3] = CCTE_Deisenroth_AIME_384WELL_CTox_Inactive: Cytotoxicity Assessment (CTOX) in CCTE's 384-well Estrogen Receptor Transactivation Assay without AIME metabolic competence (metabolism negative), Deisenroth Lab (AID 2284039; active = hit-call score of the fitted dose curve at least 0.9, where 1 is the maximum;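 also: cell viability via live-cell protease substrate cleaved to fluorescent probe; cells exposed 24 h to medium preincubated 2 h with alginate-water beads without S9; loss of fluorescence signal means loss of viability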)
How it was run: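 Fluorescence from a live-cell protease substrate, read after 24 h in VM7Luc4E2 cells, indicated viability. Test medium came from a 2 h AIME step without hepatic S9 (alginate-water microspheres); concentrations spanned 0.002 - 200 uM, single technical replicate per run.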

[4] = CCTE_Shafer_MEA_dev_active_electrodes_number: CCTE's Neural Network Formation Assay for Number of Active Electrodes, Shafer Lab (AID 2284040; active = hit-call score of the fitted dose curve at least 0.9, where 1 is the maximum;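 as to AC50: potency for loss of active electrodes versus DMSO so lower counts are hits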)
How it was run: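 Counts electrodes per well firing at least 5 spikes/min, recorded on days 5, 7, 9 and 12 in rat cortical cultures dosed continuously from plating (treatment refreshed DIV 5, 9). Value is the area under the curve over recordings, fitted downward relative to DMSO.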

[5] = CCTE_Shafer_MEA_dev_burst_rate: CCTE's Neural Network Formation Assay for Burst Rate, Shafer Lab (AID 2284042);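 as to AC50: potency for loss of burst rate below DMSO control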
How it was run: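 Developmental network assay measuring how 12-day exposure of rat cortical neuron cultures alters bursting on extracellular MEA recordings. Values are AUC of well-mean burst rate across four recording days, relative to DMSO vehicle.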

[6] = CCTE_Shafer_MEA_dev_bursting_electrodes_number: CCTE's Neural Network Formation Assay for Number of Bursting Electrodes, Shafer Lab (AID 2284043; active = hit-call score of the fitted dose curve at least 0.9, where 1 is the maximum;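 as to AC50: potency is for loss of bursting electrodes relative to DMSO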)
How it was run: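 Rat cortical primary neurons, 48-well MEA, 16 electrodes/well; dosing DIV 0–12, re-dosed with full media change DIV 5, 9. Recordings DIV 5/7/9/12, AxIS adaptive spike detector; bursting electrode = ≥1 burst/2 min. AUC across days; loss of signal vs DMSO.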

[7] = CCTE_Shafer_MEA_dev_per_burst_interspike_interval: CCTE's Neural Network Formation Assay for Burst Interspike Interval, Shafer Lab (AID 2284044);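 as to AC50: potency for a decrease of within-burst interspike interval below DMSO level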
How it was run: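 Developmental network-formation MEA in primary rat cortical cultures with exposure spanning days 0–12. Within-burst ISI is averaged per well and integrated across recording days by area under the curve, with DMSO as negative control baseline.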

[8] = CCTE_Shafer_MEA_dev_burst_duration_mean: CCTE's Neural Network Formation Assay for Mean Burst Duration, Shafer Lab (AID 2284045);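 as to AC50: curve fitted for loss meaning shorter burst duration than DMSO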
How it was run: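 Rat cortical cultures, 1.5 x 10^5 cells/well with laminin drop; continuous dosing days 0–12, media plus treatment refreshed DIV 5, 9. AxIS adaptive spike detection; mean single-electrode burst duration, AUC over four recordings, negative direction vs DMSO.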

[9] = CCTE_Shafer_MEA_dev_interburst_interval_mean: CCTE's Neural Network Formation Assay for Mean Interburst Interval, Shafer Lab (AID 2284046);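 also: well-mean interburst interval of bursting electrodes as AUC over four recording days; curve fitted for decrease in interburst interval relative to DMSO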
How it was run: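 Network formation assay in primary rat cortical cultures, exposed from DIV 0 to 12. Mean interburst interval per well, integrated as AUC over four recordings.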

[10] = CCTE_Shafer_MEA_dev_inter_network_spike_interval_mean: CCTE's Neural Network Formation Assay for Mean Inter-network Spike Interval, Shafer Lab (AID 2284047);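 as to AC50: potency for a decrease in mean inter-network spike interval below DMSO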
How it was run: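 Compound was given at plating to primary rat cortical neurons and renewed with full medium changes on DIV 5 and 9. Extracellular activity was recorded on days 5, 7, 9, 12; AUC values were fitted for loss relative to DMSO control.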

For CCN(CC)C(=S)SSC(=S)N(CC)CC, the AC50 [1] was 143 nM (active) and 47.8 nM (active), the outcome [2] was “inactive” and the outcome [3] was “inactive”. The AC50 [4] was 118 nM (active) and 54.8 nM (active), the AC50 [5] was 124 nM (active) and 50 nM (active) and the AC50 [6] was 108 nM (active) and 46.3 nM (active). The AC50 [7] was 157 nM (active) and 39.7 nM (active), the AC50 [8] was 103 nM (active) and 38.3 nM (active) and the AC50 [9] was 200 nM (active) and 55.2 nM (active). The AC50 [10] was 225 nM (active) and 91.6 nM (active).
With CC[C@H](C)C(=O)O[C@H]1C[C@H](O)C=C2C=C[C@H](C)[C@H](CC[C@@H](O)C[C@@H](O)CC(=O)O)[C@H]21 the AC50 [1] was 1.92 µM (active), the AC50 [4] was 2.28 µM (active) and the outcome [5] was “inactive”. The outcome [7] was “inactive”, the outcome [8] was “inactive” and the outcome [9] was “inactive”. The outcome [10] was “inactive”.
With CCOc1ccc2[nH]cc(C(=O)NCc3ccccc3)c(=O)c2n1 the outcome [1] was “inactive”, the AC50 [4] was 1.23 µM (active) and the outcome [5] was “inactive”. The AC50 [6] was 804 nM (active), the outcome [7] was “inactive” and the outcome [8] was “inactive”. The outcome [9] was “inactive” and the outcome [10] was “inactive”.
With OC(O)(C(F)C(O)(O)C(F)(F)F)C(F)(F)F the outcome [1] was “inactive”, the AC50 [4] was 3.9 µM (active) and the outcome [4] was “inactive”. The outcome [5] was “inactive”, the outcome [6] was “inactive” and the outcome [7] was “inactive”. For the same molecule, the outcome [8] was “inactive”, the outcome [9] was “inactive” and the outcome [10] was “inactive”.
With c1ccc2cc3ccccc3cc2c1 the outcome [1] was “inactive”, the outcome [4] was “inactive” and the outcome [5] was “inactive”. For the same molecule, the outcome [6] was “inactive”, the outcome [7] was “inactive” and the outcome [8] was “inactive”. The outcome [9] was “inactive” and the outcome [10] was “inactive”.
For NC(=O)NN=Cc1ccc([N+](=O)[O-])o1, the AC50 [2] was 116000 nM (active) and the AC50 [3] was 108000 nM (active).
In the case of C[C@]12C=CC(=O)C=C1CC[C@H]1[C@@H]3C[C@@H](O)[C@](O)(C(=O)CO)[C@@]3(C)C[C@H](O)[C@@]12F, the outcome [1] is reported as “inactive”, the outcome [4] is reported as “inactive” and the outcome [5] is reported as “inactive”. The outcome [6] was “inactive”, the outcome [7] was “inactive” and the outcome [9] was “inactive”. For the same molecule, the outcome [10] was “inactive”.
With c1ccc(C(O[C@@H]2CCCN(CCc3ccc4c(c3)OCO4)C2)c2ccccc2)cc1 the outcome [2] was “inactive”.
With Nc1ccn([C@@H]2O[C@H](CO)[C@@H](O)[C@@H]2O)c(=O)n1 the AC50 [1] was 138 nM (active) and 298 nM (active), the AC50 [4] was 185 nM (active) and 303 nM (active) and the AC50 [5] was 120 nM (active) and 1.09 µM (active). For the same molecule, the AC50 [6] was 195 nM (active) and 215 nM (active), the AC50 [7] was 254 nM (active) and the outcome [7] was “inactive”. The AC50 [8] was 248 nM (active) and 1.85 µM (active), the AC50 [9] was 158 nM (active) and 437 nM (active) and the AC50 [10] was 140 nM (active). The outcome [10] was “inactive”.
For CCCCOC(=O)c1ccccc1, the outcome [2] was “inactive” and the outcome [3] was “inactive”.
For OCCOCCOCCO, the outcome [2] was “inactive” and the outcome [3] was “inactive”.
With CC(=O)c1ccccc1 the outcome [2] was “inactive” and the outcome [3] was “inactive”.
With OCC(CO)(CO)CO the outcome [3] was “inactive”.
With FC(F)(F)C(F)(F)C(F)(F)C(F)(F)C(F)(F)C(F)(F)I the outcome [1] was “inactive”, the outcome [4] was “inactive” and the outcome [5] was “inactive”. The outcome [6] was “inactive”, the outcome [7] was “inactive” and the outcome [8] was “inactive”. For the same molecule, the outcome [9] was “inactive” and the outcome [10] was “inactive”.
With C[C@@H](Oc1ccc(CNC(=O)c2cccnc2Oc2ccc3c(c2)OCO3)c(F)c1)C(=O)O the outcome [2] was “inactive” and the outcome [3] was “inactive”.
In the case of Cn1cc[nH]c1=S, the outcome [1] is reported as “inactive”, the outcome [4] is reported as “inactive” and the outcome [5] is reported as “inactive”. For the same molecule, the outcome [6] was “inactive”, the outcome [7] was “inactive” and the outcome [8] was “inactive”. For the same molecule, the outcome [9] was “inactive” and the outcome [10] was “inactive”.
With OCCC(F)(F)C(F)(F)C(F)(F)C(F)(F)F the outcome [1] was “inactive”, the outcome [4] was “inactive” and the outcome [5] was “inactive”. For the same molecule, the outcome [7] was “inactive”, the outcome [8] was “inactive” and the outcome [9] was “inactive”. For the same molecule, the outcome [10] was “inactive”.
In the case of CCc1ccc(O)c(C(C)(C)C)c1, the outcome [2] is reported as “inactive” and the outcome [3] is reported as “inactive”.
